These results are taken from PubChem BioAssay (NCI).

Structures are written as SMILES. Compounds without any hit were thinned out: in the full panel of roughly 83,000, 20% have a hit.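 Cell lines were cultured in 96-well plates, exposed to a single compound concentration, and assessed for percent growth 48 hours later.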 A number with no mark means an inactive call. Calls of active or inactive are those of the source. Rule for the calls: active = growth percent below 10; inactive = the rest.

Test systems include SK-MEL-2 melanoma; SN12C renal; UO-31 renal; TK-10 renal; ACHN renal; A498 renal; CCRF-CEM leukemia; RPMI-8226 leukemia; OVCAR-5 ovarian; SK-OV-3 ovarian; OVCAR-3 ovarian; HS 578T breast; NCI/ADR-RES ovarian; EKVX NSCLC; CAKI-1 renal; MOLT-4 leukemia; SR leukemia; OVCAR-8 ovarian; OVCAR-4 ovarian; IGROV1 ovarian.
Holding throughout (test): NCI-60 one-dose screen, 48 h (100 = growth as untreated, 0 = no growth, -100 = all killed)
What all share (conditions): 10 µM

Consider `CC(C)(C)c1nn(-c2ccccc2)c2c1CC1(CN2Cc2ccc(Cl)cc2)C(=O)c2ccccc2C1=O`, for which the growth in the assay with SK-MEL-2 melanoma is 92.4%; in the assay with SN12C renal it was 86.1%; in the assay with UO-31 renal, 99.6%; in the assay with TK-10 renal it was 99.3%; in the assay on ACHN renal it was 98.9%; with A498 renal, 76.5%. Also, the growth in the assay on CCRF-CEM leukemia was 66.2%; in the assay on RPMI-8226 leukemia, 59.5%; with OVCAR-5 ovarian, 103%; with SK-OV-3 ovarian, 93.3%; in the assay on OVCAR-3 ovarian, 78.1%; in the assay with HS 578T breast it was 110%. In addition, in the assay with NCI/ADR-RES ovarian, the growth was 84.3%.

Regarding `CN1CCN(C2=Nc3ccccc3Oc3ccc(Cl)cc32)CC1`, the growth in the assay with EKVX NSCLC is 107%; with SN12C renal, 100%; with UO-31 renal it was 77.1%; in the assay on TK-10 renal, 89.7%; in the assay on ACHN renal it was 93.6%; with CAKI-1 renal it was 81.5%. Besides, the growth with A498 renal is 81.3%; in the assay with CCRF-CEM leukemia, 99.6%; with MOLT-4 leukemia it was 80.3%; in the assay on SR leukemia, 76.9%; in the assay with RPMI-8226 leukemia it was 99.5%; in the assay with OVCAR-8 ovarian it was 107%. Besides, the growth with OVCAR-5 ovarian was 96.1%; in the assay on OVCAR-4 ovarian it was 84.3%; in the assay on SK-OV-3 ovarian, 117%; in the assay on IGROV1 ovarian, 97.2%; in the assay with OVCAR-3 ovarian, 104%; with HS 578T breast, 104%.

As to `C[C@]12CCC3c4ccc(O)cc4C[C@@H](CCCCCCCCCS(=O)CCCC(F)(F)C(F)(F)F)C3C1CC[C@@H]2O` (stereo not given in full), the growth in the assay on EKVX NSCLC is 64.8%; in the assay on SN12C renal, 93.7%; in the assay with UO-31 renal, 62.7%; in the assay with TK-10 renal, 93%; with ACHN renal, 74.3%; with CAKI-1 renal, 59.2%. Besides, the growth in the assay on A498 renal was 84.6%; in the assay on CCRF-CEM leukemia it was 73.6%; in the assay with MOLT-4 leukemia it was 39.6%; with RPMI-8226 leukemia, 62.5%; with OVCAR-8 ovarian, 77.7%; in the assay with OVCAR-5 ovarian, 84.5%. Further, the growth was 66.2% in the assay with OVCAR-4 ovarian; 103% with SK-OV-3 ovarian; 92.3% in the assay with IGROV1 ovarian; 88.4% with OVCAR-3 ovarian; 81.4% in the assay on HS 578T breast; 70.4% in the assay on NCI/ADR-RES ovarian.

Turning to `Nc1nc(Cl)nc2c1ncn2C1O[C@H](CO)[C@@H](O)[C@@H]1F` (stereo not given in full), the growth is 38.1% in the assay with EKVX NSCLC; 14.5% in the assay on SN12C renal; 0.968% (active) with UO-31 renal; 64.5% with TK-10 renal; 3.32% (active) in the assay with ACHN renal; -25.9% (active) in the assay with CAKI-1 renal. Besides, the growth in the assay on A498 renal was 15.6%; in the assay on CCRF-CEM leukemia it was 2.64% (active); in the assay with MOLT-4 leukemia, -4.67% (active); with SR leukemia it was 7.7% (active); with RPMI-8226 leukemia, 105%; in the assay on OVCAR-5 ovarian, 47.4%. Also, the growth was 80.2% in the assay with OVCAR-4 ovarian; 34.5% with SK-OV-3 ovarian; 53% with IGROV1 ovarian; 60.7% in the assay on OVCAR-3 ovarian; 82.5% in the assay on HS 578T breast; 16.6% in the assay on NCI/ADR-RES ovarian.

With `CCCc1nc(C(C)(C)O)c(C(=O)O)n1Cc1ccc(-c2ccccc2-c2nn[nH]n2)cc1`, the growth is 106% in the assay on EKVX NSCLC; 96.4% with SN12C renal; 84.6% with UO-31 renal; 96.8% in the assay with TK-10 renal; 93.5% in the assay with ACHN renal; 92.6% with CAKI-1 renal. Besides, the growth in the assay on A498 renal was 80.2%; in the assay on CCRF-CEM leukemia, 95.8%; with MOLT-4 leukemia, 107%; in the assay with SR leukemia it was 85.9%; in the assay on RPMI-8226 leukemia it was 104%; in the assay on OVCAR-8 ovarian, 91.7%. The growth in the assay on OVCAR-5 ovarian was 104%; in the assay with SK-OV-3 ovarian, 106%; in the assay on IGROV1 ovarian it was 114%; in the assay with OVCAR-3 ovarian, 117%; in the assay on HS 578T breast it was 102%; in the assay on NCI/ADR-RES ovarian, 105%.

With `O=C1Cc2cc(CCN3CCN(c4nsc5ccccc45)CC3)c(Cl)cc2N1`, the growth was 88.1% in the assay with EKVX NSCLC; 91% with SN12C renal; 58.8% with UO-31 renal; 104% in the assay with TK-10 renal; 95.6% in the assay on ACHN renal; 86.6% in the assay on CAKI-1 renal. Further, the growth in the assay on A498 renal is 64.1%; in the assay on CCRF-CEM leukemia, 9.84% (active); with MOLT-4 leukemia, 81.8%; in the assay with SR leukemia it was 86%; with RPMI-8226 leukemia it was 78.9%; in the assay with OVCAR-8 ovarian it was 93.7%. For the same compound, the growth is 108% with OVCAR-5 ovarian; 84.1% with OVCAR-4 ovarian; 121% in the assay on SK-OV-3 ovarian; 101% in the assay with IGROV1 ovarian; 97.6% in the assay on OVCAR-3 ovarian; 103% with HS 578T breast. The growth with NCI/ADR-RES ovarian is 98.4%.

Regarding `C[N+]1(CCCCC[N+]2(C)CCCC2)CCCC1`, the growth was 80% in the assay with EKVX NSCLC; 62.4% with SN12C renal; 78.5% with UO-31 renal; 108% in the assay on TK-10 renal; 97.2% in the assay on ACHN renal; 78.6% with CAKI-1 renal. The growth in the assay with A498 renal was 108%; in the assay with CCRF-CEM leukemia, 67.5%; in the assay with MOLT-4 leukemia, 91%; with SR leukemia, 97.4%; in the assay with RPMI-8226 leukemia, 61.7%; in the assay on OVCAR-8 ovarian it was 78.1%. Besides, the growth is 72.9% with OVCAR-5 ovarian; 68.9% in the assay on SK-OV-3 ovarian; 105% in the assay on IGROV1 ovarian; 107% in the assay with OVCAR-3 ovarian; 106% in the assay on HS 578T breast.

Take `COc1ccc2nc3cc(Cl)ccc3c(Nc3cc(CN4CCCC4)c(O)c(CN4CCCC4)c3)c2n1`: the growth in the assay on EKVX NSCLC is 8.66% (active); with SN12C renal it was 10.7%; in the assay with UO-31 renal, 18.9%; with TK-10 renal, 21.4%; with ACHN renal it was 22.9%; in the assay on CAKI-1 renal it was -4.38% (active). For the same compound, the growth is -17.4% (active) with A498 renal; 2.85% (active) in the assay on CCRF-CEM leukemia; -25.2% (active) in the assay with MOLT-4 leukemia; -18.6% (active) with SR leukemia; -3.6% (active) in the assay with RPMI-8226 leukemia; 10.5% in the assay on OVCAR-8 ovarian. Besides, the growth in the assay on OVCAR-5 ovarian is 6.64% (active); with OVCAR-4 ovarian it was -16.3% (active); with SK-OV-3 ovarian, 29.8%; in the assay with IGROV1 ovarian, 27.6%; with OVCAR-3 ovarian, 23.9%; with HS 578T breast it was 15.5%. In the assay with NCI/ADR-RES ovarian, the growth is 10.1%.
